FLuc counter = firefly luciferase modulation, counter-screen for miR-21 project. P08659. purified FLuc, Km substrates, luminescence inhibition. Potency, µM (top dose mostly 57.5 µM), most hits filed as inhibitors. 360,000 tested, 6.9% active. AID 588342; further: nearly all actives have a fitted effect of over 55% in size
Target sequence (P08659 whole entry, looked up): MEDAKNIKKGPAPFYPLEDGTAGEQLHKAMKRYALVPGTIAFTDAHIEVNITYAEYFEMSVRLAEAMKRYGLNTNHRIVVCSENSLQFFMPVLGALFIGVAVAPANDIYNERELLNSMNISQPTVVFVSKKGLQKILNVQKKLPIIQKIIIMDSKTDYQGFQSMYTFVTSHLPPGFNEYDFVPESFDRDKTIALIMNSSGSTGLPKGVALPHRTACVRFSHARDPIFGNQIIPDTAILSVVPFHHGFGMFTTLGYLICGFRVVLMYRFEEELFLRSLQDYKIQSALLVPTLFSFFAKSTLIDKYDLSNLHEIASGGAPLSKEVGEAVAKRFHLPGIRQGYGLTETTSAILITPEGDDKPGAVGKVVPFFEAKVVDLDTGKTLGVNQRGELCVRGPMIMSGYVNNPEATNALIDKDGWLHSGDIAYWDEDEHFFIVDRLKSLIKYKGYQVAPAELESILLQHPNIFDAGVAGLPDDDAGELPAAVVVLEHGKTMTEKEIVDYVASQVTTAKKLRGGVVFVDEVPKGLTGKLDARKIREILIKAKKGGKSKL
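Purified P. pyralis luciferase (10nM final) with 10uM D-luciferin and 10uM ATP (Km levels) in 50mM Tris acetate pH 7.5, 10mM Mg acetate, 0.01% Tween-20, 0.05% BSA; qHTS 6-point titration, ~60 µM downward; luminescence read.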
SMN2 splice enh = enhancers of SMN2 splice variant expression. Potency, µM (series often up to 46.1 µM), hits mostly activators. HEK293 SMN2-luciferase splicing reporter, luminescence, 30-36 h. 210,000 tested, 2.8% active. AID 1458; further: nearly all actives have a fitted effect of over 55% in size
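HEK293 cells carry an SMN2 minigene-luciferase reporter in which exon 7 inclusion puts luciferase in frame. Cells were seeded at 2000 cells/well, attached for 10-12 hours, then exposed to compounds for 30-36 hours at 37C before ONE-Glo luminescence.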
Rab9 promoter act = activators of Rab9 promoter. Huh7 Rab9 promoter-luciferase reporter, luminescence, 24 h. Potency, µM (titrated, usually from 9.22 µM), hits mostly activators. 320,000 tested, 2.8% active. AID 485297; further: nearly all actives have a fitted effect of over 60% in size
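Steps: seed 1500 Huh7 Rab9-luc cells per well, rest 2 h at 37 °C; add compound in DMSO; incubate 24 h; add luciferase reagent, 10 min ambient; read luminescence.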
KinaseGlo FLuc = blocks Kinase-Glo luciferase, a counter-screen artifact. 200,000 tested, 0.28% active. Kinase-Glo luciferase, ATP luminescence, 8 min. AID 1379. Potency, µM (doses to about 38.3 µM), actives largely listed as inhibitors; further: nearly all actives have a fitted effect of over 60% in size
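Substrate mix (final 50 mM imidazole pH 7.2, 50 mM KCl, 7 mM MgCl2, 10 uM ATP, 0.01% Tween 20, 0.05% BSA) plus pin-tool compound, then Kinase-Glo detection mix; 8 min ambient, luminescence read.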
NPC1 prom act = activates the NPC1 promoter; Huh7 NPC1 promoter luciferase reporter, 24 h; 320,000 tested, 2.4% active; AID 485313; Potency, µM (doses to about 9.22 µM), actives largely listed as activators; further: nearly all actives have a fitted effect of over 60% in size
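Stable NPC1-promoter luciferase Huh7 line; cpd (DMSO) 24 h, 37 °C, 5% CO2; Amplite luciferase reagent 10 min RT; luminescence readout. qHTS format.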
ELG1 genotox = induces genotoxicity in HEK293T cells with luciferase-tagged ELG1. HEK293T ELG1-luciferase reporter, luminescence, 16 h. Potency, µM (top dose mostly 46 µM), actives largely listed as activators. 330,000 tested, 1.3% active. AID 504466; further: nearly all actives have a fitted effect of over 60% in size
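HEK293T cells expressing luciferase-tagged ELG1 were treated with compound or DMSO for 16 hr at 37°C. Luciferase activity was then read after 30 min with ONE-Glo at room temperature; rising signal flags genetic stress.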
A number is an active result; - = inactive; ? = inconclusive; . = no result given; [ ] = dose if it differs, or a comment. This is a sample that favours compounds with a hit; in the whole collection about 7.5% have one here. The call rests on the fitted dose curve; in most records, active means well fitted curve in the direction sought with a large enough effect; inconclusive means small, poorly fitted or top-dose-only effect, or another doubt; inactive means no such curve, though single readings can be large; an effect the other way counts as inactive or inconclusive.

SMILES	FLuc counter	SMN2 splice enh	Rab9 promoter act	KinaseGlo FLuc	NPC1 prom act	ELG1 genotox
COc1ccc(OC)c(Nc2nc(-c3sc(N)nc3C)cs2)c1	-	-	-	-	-	-
COc1ccc(OC)c(Nc2nc(=O)c3cccnc3s2)c1	17µM	-	-	11µM	-	-
O=C(Nc1nnc(Cc2ccccc2F)s1)c1ccccc1Cl	-	.	-	.	-	-
COc1ccc(-c2nc3cc(C)ccn3c2NCc2ccc3c(c2)OCO3)cc1	17µM	.	?	-	-	-
CCOC(=O)c1csc(NC(=O)c2ccc(OCC)cc2)n1	6.7µM	-	?	-	-	-
CCn1nc(NS(=O)(=O)c2ccc(NC(C)=O)cc2)c2cc3ccc(C)cc3nc21	27µM	.	-	.	-	-
Cc1c(C(=O)NCC(C)C)sc2nc(-c3ccc(F)cc3)cn12	-	-	2µM	-	?	?
Cc1ccc(NC(=O)C2Cc3ccccc3N2C(=O)c2ccccc2)cc1Cl (stereo not drawn)	-	.	.	.	.	.
Cc1ccc(C(=O)NNC(=O)COc2ccc(Cl)cc2C)o1	10.7µM	.	-	.	-	-
Cc1ccccc1NC(=S)NNC(=O)c1csc2c1CCC(C)C2 (stereo not drawn)	2.39µM	-	2.24µM	-	3.16µM	?
O=C(COc1ccccc1Cl)Nc1cc(-c2ccccc2F)nn1-c1ccccc1	-	.	.	.	.	.
CCOc1cc(/C=N/NC(=O)COc2ccc(C)cc2)ccc1OC(=O)c1cccs1	-	-	-	-	-	-
O=C(/C=C/c1cccs1)Nc1nccs1	?	13µM	2.2µM	-	1.8µM	18µM
Cc1ccc(N=CC=C2OC(C)(C)C(C)(C)O2)cc1	7.6µM	-	-	-	-	-
CCCSc1ncnc2c1oc1ccccc12	15µM	-	-	-	-	-
Cc1ccc(-n2nc3ccc(N)cc3n2)cc1Cl	0.67µM	.	?	.	?	?
COc1ccc(C(=O)NCC(c2cccnc2)N2CCc3ccccc3C2)cc1OC (stereo not drawn)	0.675µM	.	.	.	.	.
c1coc(CSc2ncnc3c2oc2ccccc23)c1	19µM	.	-	.	-	?
Cn1c(CCNC(=O)C2CCCCC2)nc2cc(NC(=O)c3cccs3)ccc21	-	-	-	-	-	?
COc1ccc(/C=C2\SC(=NCc3ccccc3)NC2=O)cc1	-	-	-	-	-	-
COc1cc(OC)cc(C(=O)Nc2ccccc2-c2nc3ccccc3s2)c1	-	-	.	.	.	.
O=C(Nc1ccc2nc(SCC(=O)N3CCOCC3)sc2c1)c1ccc(F)cc1	21µM	.	.	.	.	.
Cc1cc(C)nc(Nc2ccccc2Br)n1	-	-	-	-	-	-
Cc1c(C(N)=O)sc2nc(-c3ccccc3)cn12	19µM	-	?	-	?	?
CC1=NN(C(N)=S)C(=O)C1N=Nc1cccc([N+](=O)[O-])c1 (stereo not drawn)	12µM	.	?	.	3.5µM	-
SMILES	FLuc counter	SMN2 splice enh	Rab9 promoter act	KinaseGlo FLuc	NPC1 prom act	ELG1 genotox
Cn1c(N)nc2c(nc(OCc3ccccc3)n2[C@@H]2O[C@H](CO)[C@@H](O)[C@@H]2O)c1=O	.	-[9.22 µM]	.	-[7.66 µM]	.	.
O=C(NN=C1CCCCC1)Nc1ccccc1Cl	19µM	.	-	.	-	-
Cn1c(CO)nc2cc(N)ccc21	17µM	.	-	-	-	-
Cc1cc(C)n(C(=O)COc2ccc([N+](=O)[O-])cc2)n1	-	-	-	-	-	-
CC(/C=N/NC(=O)c1cc(C(C)C)[nH]n1)=C\c1ccccc1	?	-	-	-	-	-
CC(C)(C)C(=O)OCOP(=O)(OCOC(=O)C(C)(C)C)C(C)(Oc1ccc(O)cc1)P(=O)(OCOC(=O)C(C)(C)C)OCOC(=O)C(C)(C)C	.	.	.	-	.	.
O=C(O)c1ccccc1NC(=O)c1ccccc1Nc1ccccc1	17µM	.	-	.	-	-
CCN(C(=O)CCS(=O)(=O)c1ccc2c(c1)CCN2C(C)=O)c1cccc(C(F)(F)F)c1	-	-	.	.	.	.
Cc1nn(-c2ccccc2Cl)c(Cl)c1/C=N/Nc1cccc(C(=O)O)c1	0.12µM	0.071µM	0.035µM	-	?	?
CC(CN(C)C)NC(=O)c1ccc(Cc2nc3ccccc3[nH]2)cc1 (stereo not drawn)	.	.	.	-	.	.

Source: PubChem (National Center for Advancing Translational Sciences (NCATS))
